Our source for the growth values is PubChem BioAssay (NCI).

Several values for one entry are separate records, joined by “and”; a condition that tells them apart may be missing. Identical values can stand only once. The panel holds about 83,000 compounds, 20% with a hit somewhere; the sample as a whole holds those more often.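 Interpretation: 100, growth as untreated; towards 0, rising growth inhibition; 0, no net growth; 0 to -100, cell death. Compounds scoring below 10 were considered active.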 A number with no mark means an inactive call. Activity calls are given as the source filed them.

Some test systems named below: SK-MEL-2 melanoma; SN12C renal; UO-31 renal; ACHN renal; CAKI-1 renal; A498 renal; MOLT-4 leukemia.
Experiment in all cases: NCI-60 one-dose screen, 48 h (100 = growth as untreated, 0 = no growth, -100 = all killed)
The next assay has as its system EKVX NSCLC. The following applies: 10 µM unless noted.
A further assay relates to TK-10 renal. The conditions noted are these: 10 µM unless noted.
The subject of another assay is CCRF-CEM leukemia. The following applies: 10 µM unless noted.

Turning to `Oc1c(Cl)cc(Cl)c2cccnc12`, the growth in the assay with SK-MEL-2 melanoma (10 µM unless noted) was 80% and 60.3%; with EKVX NSCLC it was 58.9% and 51.5%; in the assay with SN12C renal (10 µM unless noted) it was 57.3%; in the assay on UO-31 renal (10 µM unless noted) it was 42.8% and 24.9%; in the assay on TK-10 renal it was 53% and 107%; with ACHN renal (10 µM unless noted) it was 42%. Further, the growth in the assay with CAKI-1 renal (10 µM unless noted) is 46.3% and 51.3%; with A498 renal (10 µM unless noted) it was 67.6% and 66.6%; in the assay on CCRF-CEM leukemia, 31% and 36.4%; with MOLT-4 leukemia (10 µM unless noted), 37.1% and 35.7%.
As to `CCN1/C(=C\c2cc[n+](CC)c3ccccc23)C=Cc2ccccc21`, the growth in the assay on SK-MEL-2 melanoma (10 µM unless noted) is 0.604% (active); in the assay with EKVX NSCLC, 15.8%; in the assay on SN12C renal (10 µM unless noted), 8.57% (active); in the assay with UO-31 renal (10 µM unless noted), 11.4%; in the assay on TK-10 renal it was 22.3%; with ACHN renal (10 µM unless noted) it was 15.2%. The growth is 53.9% in the assay with CAKI-1 renal (10 µM unless noted), -20.2% (active) in the assay on A498 renal (10 µM unless noted), 28.1% in the assay on CCRF-CEM leukemia and 13.2% with MOLT-4 leukemia (10 µM unless noted).
`O=C(/C=C\c1ccccc1)N1c2ccccc2CC1c1c[nH]c2ccccc12` (stereo not given): the growth in the assay on SK-MEL-2 melanoma (10 µM unless noted) was 61.3%; in the assay with EKVX NSCLC, 66%; in the assay with SN12C renal (10 µM unless noted) it was 74.3%; with UO-31 renal (10 µM unless noted), 40.1%; with TK-10 renal, 77.8%; with ACHN renal (10 µM unless noted), 79.4%. Besides, the growth with CAKI-1 renal (10 µM unless noted) was 62.8%; with A498 renal (10 µM unless noted) it was 54.2%; with CCRF-CEM leukemia, 68.6%; with MOLT-4 leukemia (10 µM unless noted), 44.3%.
Consider `COc1ccccc1/C=C\C(=O)c1ccccc1`, for which the growth with SK-MEL-2 melanoma (10 µM unless noted) is 87.6%; in the assay on EKVX NSCLC, 85.2%; in the assay on SN12C renal (10 µM unless noted), 76.8%; with UO-31 renal (10 µM unless noted), 44.1%; with TK-10 renal, 104%; in the assay with ACHN renal (10 µM unless noted) it was 77%. Besides, the growth with CAKI-1 renal (10 µM unless noted) is 83.2%; in the assay with A498 renal (10 µM unless noted) it was 101%; in the assay with CCRF-CEM leukemia, 11%; with MOLT-4 leukemia (10 µM unless noted), 58.1%.
In the case of `N#Cc1ccc([N+](=O)[O-])o1`, the growth was 91% with SK-MEL-2 melanoma (10 µM unless noted); 105% in the assay with EKVX NSCLC; 106% with SN12C renal (10 µM unless noted); 92.6% in the assay on UO-31 renal (10 µM unless noted); 108% in the assay with TK-10 renal; 104% with ACHN renal (10 µM unless noted). Moreover, the growth in the assay on CAKI-1 renal (10 µM unless noted) was 104%; in the assay on A498 renal (10 µM unless noted) it was 98.5%; with CCRF-CEM leukemia it was 102%; with MOLT-4 leukemia (10 µM unless noted), 99.5%.
Consider `C[N+](C)=c1ccc2nc3c(cc(NCCCNc4cc5oc6cc(=[N+](C)C)ccc-6nc5c5ccccc45)c4ccccc43)oc-2c1`, for which the growth with SK-MEL-2 melanoma (10 µM unless noted) was 90.4%; with EKVX NSCLC it was 45.6%; in the assay with SN12C renal (10 µM unless noted), -25.5% (active); with UO-31 renal (10 µM unless noted) it was 45.1%; in the assay on TK-10 renal, 115%; in the assay on ACHN renal (10 µM unless noted), 25.3%. For the same compound, the growth in the assay with CAKI-1 renal (10 µM unless noted) is 53.8%; in the assay with A498 renal (10 µM unless noted), 109%; in the assay on CCRF-CEM leukemia, 11.3%; in the assay with MOLT-4 leukemia (10 µM unless noted) it was 5.25% (active).
`CN(C)C(=O)c1ccc(SC(=S)NCc2ccccc2)cc1`: the growth in the assay with SK-MEL-2 melanoma (10 µM) was 114%; in the assay on SK-MEL-2 melanoma (100 µM), 4.25% (active); with EKVX NSCLC, 69.5% [100 µM]; with SN12C renal (10 µM) it was 103%; with SN12C renal (100 µM), -15.4% (active); with UO-31 renal (10 µM), 93.2%. In addition, the growth in the assay with UO-31 renal (100 µM) was -67.4% (active); in the assay with ACHN renal (10 µM) it was 103%; with ACHN renal (100 µM), -56.9% (active); in the assay with CAKI-1 renal (10 µM) it was 102%; with CAKI-1 renal (100 µM), 11.2%; with A498 renal (10 µM) it was 114%. Also, the growth with A498 renal (100 µM) is 96.1%; with CCRF-CEM leukemia, 0.435% [100 µM] (active); in the assay on MOLT-4 leukemia (10 µM) it was 111%; in the assay with MOLT-4 leukemia (100 µM), 3.1% (active).
Take `CN(Cc1cnc2nc(N)nc(N)c2n1)c1ccc(C(=O)NC(CCC(=O)O)C(=O)O)cc1` (stereo not given): the growth is 79.6% with SK-MEL-2 melanoma (10 µM unless noted); 70.9% in the assay with EKVX NSCLC; 26.9% in the assay with SN12C renal (10 µM unless noted); 9.25% (active) in the assay with UO-31 renal (10 µM unless noted); 58.8% with TK-10 renal; 26.8% in the assay with ACHN renal (10 µM unless noted). Besides, the growth in the assay on CAKI-1 renal (10 µM unless noted) was 22.2%; in the assay with A498 renal (10 µM unless noted) it was 35.4%; in the assay with CCRF-CEM leukemia it was 28.8%; in the assay with MOLT-4 leukemia (10 µM unless noted) it was 24.4%.
Consider `O=C(Oc1cccc2cccnc12)c1ccccc1`, for which the growth with SK-MEL-2 melanoma (10 µM unless noted) was 110% and 96.7%; in the assay with EKVX NSCLC, 91% and 107%; in the assay with SN12C renal (10 µM unless noted) it was 86% and 104%; with UO-31 renal (10 µM unless noted), 78.6% and 82%; with TK-10 renal, 106% and 107%; in the assay with ACHN renal (10 µM unless noted), 96.5% and 104%. Besides, the growth in the assay on CAKI-1 renal (10 µM unless noted) is 89.7%; in the assay on A498 renal (10 µM unless noted), 117%; in the assay on CCRF-CEM leukemia, 23.7% and 102%; in the assay on MOLT-4 leukemia (10 µM unless noted), 80%.
On to `Oc1c(Cl)c2ccccc2c2ccccc12`, for which the growth in the assay on SK-MEL-2 melanoma (10 µM unless noted) is 96.9%; with EKVX NSCLC, 117%; in the assay on SN12C renal (10 µM unless noted), 98.5%; in the assay with UO-31 renal (10 µM unless noted), 91.8%; with TK-10 renal it was 84.8%; in the assay with ACHN renal (10 µM unless noted), 100%. For the same compound, the growth in the assay on CAKI-1 renal (10 µM unless noted) was 111%; with A498 renal (10 µM unless noted), 122%; in the assay with CCRF-CEM leukemia, 112%.
On to `Cc1ccc2c(ccc3c[n+]4c5ccccc5ccc4n32)c1`, for which the growth with SK-MEL-2 melanoma (10 µM unless noted) was -19.8% (active); with EKVX NSCLC, 22.4%; with SN12C renal (10 µM unless noted), 5.27% (active); with UO-31 renal (10 µM unless noted), 51%; in the assay on TK-10 renal, 58.6%; with ACHN renal (10 µM unless noted), 46.9%. In addition, the growth with CAKI-1 renal (10 µM unless noted) was 67.8%; with A498 renal (10 µM unless noted) it was 16%; in the assay on CCRF-CEM leukemia, 19.2%; with MOLT-4 leukemia (10 µM unless noted) it was 8.93% (active).
On to `CCN(CC)CCOc1ccc(-c2nc3cc(Cl)ccc3s2)cc1`, for which the growth was 80.2% in the assay on SK-MEL-2 melanoma (10 µM unless noted); 57.3% in the assay with EKVX NSCLC; 36% in the assay with SN12C renal (10 µM unless noted); -46.7% (active) in the assay on UO-31 renal (10 µM unless noted); 8.65% (active) in the assay on TK-10 renal; 10.3% in the assay on ACHN renal (10 µM unless noted). The growth is 11.9% in the assay on CAKI-1 renal (10 µM unless noted), -0.459% (active) in the assay on A498 renal (10 µM unless noted), 4.45% (active) in the assay with CCRF-CEM leukemia and -79.3% (active) with MOLT-4 leukemia (10 µM unless noted).
